Test results: PubChem BioAssay AID727 (The Scripps Research Institute Molecular Screening Center, 2007)
About 810 (0.84%) of roughly 97,000 compounds were called active. Rule as the data show it: active = inhibition above about 19%; inactive = the rest. The entries come from a sample that favours actives as a whole.

Biological target: Focal adhesion kinase 1 (Homo sapiens) (UniProt Q05397)
Experiment: human PTK2 enzyme activity blockers – biochemical, primary screen (AID 727);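 also: 0% = DMSO and 100% = reference compound high control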
Details: biochemical FAK kinase activity assay; stronger effect = higher value;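 tested at 7 µM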

Sequence of Focal adhesion kinase 1 (Homo sapiens) (Q05397 whole entry, looked up): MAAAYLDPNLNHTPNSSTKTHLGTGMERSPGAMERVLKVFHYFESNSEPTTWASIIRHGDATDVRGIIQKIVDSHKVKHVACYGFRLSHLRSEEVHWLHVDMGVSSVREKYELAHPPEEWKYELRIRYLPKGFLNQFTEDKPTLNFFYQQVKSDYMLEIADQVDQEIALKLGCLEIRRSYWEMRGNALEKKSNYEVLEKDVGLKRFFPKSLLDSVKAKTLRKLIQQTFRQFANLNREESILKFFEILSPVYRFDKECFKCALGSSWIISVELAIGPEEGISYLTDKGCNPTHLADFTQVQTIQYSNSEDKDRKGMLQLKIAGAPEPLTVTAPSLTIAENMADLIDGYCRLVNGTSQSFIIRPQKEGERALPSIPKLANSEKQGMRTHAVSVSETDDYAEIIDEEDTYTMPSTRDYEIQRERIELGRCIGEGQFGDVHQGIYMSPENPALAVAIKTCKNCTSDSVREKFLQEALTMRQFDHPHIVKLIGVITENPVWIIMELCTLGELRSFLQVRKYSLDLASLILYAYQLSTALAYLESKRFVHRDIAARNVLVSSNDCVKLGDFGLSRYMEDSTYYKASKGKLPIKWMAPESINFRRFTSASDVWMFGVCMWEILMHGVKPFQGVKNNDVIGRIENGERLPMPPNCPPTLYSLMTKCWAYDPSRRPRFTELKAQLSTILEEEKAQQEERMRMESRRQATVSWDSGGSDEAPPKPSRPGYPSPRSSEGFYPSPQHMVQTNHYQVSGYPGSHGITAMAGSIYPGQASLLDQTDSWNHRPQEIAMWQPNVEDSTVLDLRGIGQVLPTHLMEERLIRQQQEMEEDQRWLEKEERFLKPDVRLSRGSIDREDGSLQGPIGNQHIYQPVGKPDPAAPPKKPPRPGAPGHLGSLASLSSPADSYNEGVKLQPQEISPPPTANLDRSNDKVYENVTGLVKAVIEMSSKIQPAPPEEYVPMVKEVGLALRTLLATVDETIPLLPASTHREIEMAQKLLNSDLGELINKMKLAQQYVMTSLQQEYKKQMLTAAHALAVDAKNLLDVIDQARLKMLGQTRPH

Row | SMILES | inhibition
1 | Cc1cc(=O)oc(C)c1C(=O)N1CCCCC1 | -3.95% (inactive)
2 | Cc1ccc(C(=O)OC2=CC(=O)CC(C)(C)C2)cc1 | 1.07% (inactive)
3 | Cc1cccc(N2CCN(C(=O)CN(C)S(=O)(=O)c3ccc4c(c3)CCC(=O)N4)CC2)c1C | 4.5% (inactive)
4 | CCCCC(C(=O)OCC(=O)c1ccc(OC)cc1)N1C(=O)c2ccccc2C1=O (configuration not stated) | 0.79% (inactive)
5 | CC(C)N1C(=S)SC(C)(C)C1n1oc(=O)n(-c2ccc(Cl)c(Cl)c2)c1=O (configuration not stated) | 1% (inactive)
6 | CC1(C)C2CCC13CS(=O)(=O)NC3C2 (configuration not stated) | -2.12% (inactive)
7 | CCCCOc1ccc(N(CC(=O)NCC2CCCO2)C(=O)CCC(=O)Nc2cc(C)ccn2)cc1 (configuration not stated) | -1.73% (inactive)
8 | COc1ccc(CN(Cc2ccco2)S(=O)(=O)c2ccc(S(=O)(=O)N3CCCC3)cc2)cc1 | -0.01% (inactive)
9 | CC(C)CC[n+]1ccn(C2=C([O-])c3ccccc3C(=O)/C2=N\S(=O)(=O)c2ccccc2)c1 | 0.45% (inactive)
10 | COc1ccc(NC(=O)ON=C2c3ccccc3-c3ccccc32)cc1 | 35% (active)
11 | C=CCn1c(=O)c2ccccc2n2c(SCC(=O)N3CCCc4ccccc43)nnc12 | 5.22% (inactive)
12 | COc1ccc(C2(CNC(=O)C(c3ccccc3)c3ccccc3)CCOCC2)cc1OC | 1.78% (inactive)
13 | COC(=O)CN(C(=S)Nc1ccc(Cl)cc1)C1CC(=O)N(c2ccc(OC)cc2)C1=O (configuration not stated) | 1.24% (inactive)
14 | CSc1ccccc1C(=O)Nc1cccc(C(C)=O)c1 | 2.46% (inactive)
15 | CCN1CCN(C(=O)C2(NC(=O)Nc3cccc(F)c3)CCCCC2)CC1 | -0.58% (inactive)
16 | CN(CCc1ccccn1)S(=O)(=O)c1ccc2c3c(cccc13)C(=O)N2 | -2.74% (inactive)
17 | C=CCNc1nc(N)c(C(=C(C#N)C#N)c2ccccc2)s1 | 9.82% (inactive)
18 | COc1ccc(OCCCC(=O)Oc2ccc(OC)cc2)cc1 | 0.13% (inactive)
19 | Cn1c2ccccc2n2c(=O)c(=O)n(CC(=O)c3ccc(F)cc3)nc12 | -3.16% (inactive)
20 | CCOc1cc2[nH]c(=S)n(Cc3ccc(C(=O)NCCOC)cc3)c(=O)c2cc1OCC | 1.95% (inactive)
21 | Cc1ccc(-n2nc3ccc(NC(=O)/C=C/c4ccco4)cc3n2)cc1C | 19.2% (active)
22 | COc1ccc(/C(N)=N/OC(=O)Oc2ccccc2)cc1 | 0.12% (inactive)
23 | CC(C)(C)C(=O)Cn1c(NCCO)nc2ccccc21 | 1.69% (inactive)
24 | Cc1cccn2c(=O)c3cc(C#N)c(=O)n(CCCN4CCOCC4)c3nc12 | 2.6% (inactive)
25 | CS(=O)(=O)Nc1cccc(C2=NN(S(=O)(=O)c3ccccc3)C(c3cccs3)C2)c1 (configuration not stated) | 1.03% (inactive)

Row | SMILES | inhibition
26 | CC(=NCc1ccc2c(c1)OCO2)C1=C(O)c2ccccc2C1=O | 6.12% (inactive)
27 | C/C=C/C(=O)OCC(=O)Nc1ccc(F)cc1Cl | -4.03% (inactive)
28 | CC(c1ccccn1)N(CCN(C)C)C(=S)Nc1ccccc1F (configuration not stated) | -1.18% (inactive)
29 | Oc1ccccc1/C=N/n1c(-c2cccs2)n[nH]c1=S | 29.4% (active)
30 | Cc1nn(C)c(Oc2ccccc2)c1CCNS(=O)(=O)c1ccc(F)cc1 | 0.76% (inactive)
31 | CCC(C)NC(=O)CCCc1ccccc1 (configuration not stated) | 2.61% (inactive)
32 | CN(C)CCNC(=O)Nc1cccc(Cl)c1Cl | -0.62% (inactive)
33 | COc1ccc(OC)c(N=Cc2c(O)[nH]c3ccccc23)c1 | 13.7% (inactive)
34 | COc1cccc(C(=O)NNC(=O)c2ccccc2Br)c1 | -3.7% (inactive)
35 | CCOC(=O)CC(=O)CSc1nc(-c2ccccc2)cc(-c2ccc(Cl)cc2)c1C#N | -8.83% (inactive)
36 | c1ccc(CSc2nnc(-c3ccco3)n2Cc2ccccc2)cc1 | -5.27% (inactive)
37 | O=C(/C=C/c1ccco1)Nc1cccc(-c2nc3ccccc3[nH]2)c1 | 1.17% (inactive)
38 | CCCC(C)C(=O)Nc1ccc(NC(C)=O)cc1 (configuration not stated) | 0.18% (inactive)
39 | CCc1nnc(NC(=O)c2cccs2)s1 | -4.62% (inactive)
40 | C=CCn1c(SCc2c(C(=O)OC)sc(N)c2C(=O)OC)nnc1-c1ccc(Cl)cc1 | 1.31% (inactive)
41 | CCCSc1nsc(N)n1 | -4.41% (inactive)
42 | O=[N+]([O-])c1ccc(Oc2ccc(F)cc2Br)c2ccncc12 | 19.1% (active)
43 | Cc1cc2cc3c(N)[nH]nc3nc2cc1C | 38.5% (active)
44 | Cc1ccccc1-n1c(C)cc(/C=N/NC(=O)c2ccc(CN3CCOCC3)cc2)c1C | 5.57% (inactive)
45 | COc1ccc(-c2[nH]nc(-c3ccccc3)c2-c2nc3ccccc3[nH]2)cc1 | -5.4% (inactive)
46 | O=c1c2ccccc2c(-c2ccc(F)cc2)nn1-c1ccc(C(F)(F)F)cc1 | -9.67% (inactive)
47 | COc1ccc(C2C(C#N)=C(/N=C/N3CCOCC3)OC3=C2C(=O)CC(C)(C)C3)cc1OC (configuration not stated) | 0.22% (inactive)
48 | Cc1cccc(COc2ccccc2/C=N/Nc2ccc([N+](=O)[O-])cc2)c1 | 14.6% (inactive)
49 | Cc1nn(Cc2ccc(C(=O)N3N=C(C(F)F)CC3(O)C(F)F)cc2)c(C)c1[N+](=O)[O-] (configuration not stated) | -1.38% (inactive)
50 | O=C(c1ccc(Cl)c(Cl)c1)N1CCCC1 | -2.15% (inactive)

Row | SMILES | inhibition
51 | Cn1c(SCC(=O)N2CCCc3ccccc32)nc2ccccc2c1=O | 37.7% (active)
52 | CCCCNC(=O)C1CCCNC1=O (configuration not stated) | -0.32% (inactive)
53 | Cc1cccc(NC(=S)N2CCC(c3nc4ccccc4s3)CC2)c1 | 0.28% (inactive)
54 | O=C(Nc1ccc(Cl)cc1)OCc1cc(-c2ccccc2)on1 | -6.39% (inactive)
55 | Cc1ccc(C(c2nnnn2CS(=O)(=O)c2ccc(C)cc2)N2CCC(C)CC2)cc1 (configuration not stated) | -7.49% (inactive)
56 | CN(Cc1ccccc1)C(=O)COc1ccccc1 | -1.65% (inactive)
57 | OC(CN=c1sc2ccccc2n1CC(O)COc1ccccc1)COc1ccccc1 (configuration not stated) | 0.61% (inactive)
58 | O=C(Nc1cccc2ncccc12)c1ccc(-c2ccc(Cl)cc2Cl)o1 | 9.2% (inactive)
59 | Nc1ccccc1SCc1cc([N+](=O)[O-])cc2c1OCOC2 | 0.81% (inactive)
60 | CCN(CC)S(=O)(=O)c1ccc2c3c(cccc13)C(=O)S2 | 36% (active)
61 | O=C1CSC2=NCN(c3ccccc3)CN12 | 3.72% (inactive)
62 | OCCN(Cc1ccccc1)Cc1ccc(Cl)cc1 | 1.29% (inactive)
63 | Cc1cc(C)n(-c2nc(SCC(=O)N3CCCC3)c3c4c(sc3n2)CCCC4)n1 | 1.79% (inactive)
64 | O=c1c2c(nc3nc[nH]n13)CCC2 | -0.92% (inactive)
65 | CC(C)(C)C(=O)c1cnc(Nc2ccccc2)s1 | 4.36% (inactive)
66 | CCc1ccccc1NC(=O)CSc1nnc([C@@H](NC(=O)OC(C)(C)C)C(C)CC)o1 (some centres not stated) | 25.9% (active)
67 | Cc1nn(CC(=O)Nc2ccc3c(c2)nc(CN2CCCCC2)n3C)c(=O)c2ccccc12 | 3.98% (inactive)
68 | FC(F)(F)c1cccc(NC(=S)Nc2cccc(Cl)c2)c1 | -0.91% (inactive)
69 | Cc1ccccc1OC(=O)Cn1c(C(F)(F)F)nc2ccccc21 | -3.25% (inactive)
70 | COc1ccc(C2C=C(c3ccc(Br)cc3)Nc3nc(NS(C)(=O)=O)nn32)cc1 (configuration not stated) | -9.88% (inactive)
71 | COc1ccc(S(=O)(=O)N/N=C\c2ccc(OC)c(COc3ccc(C)cc3[N+](=O)[O-])c2)cc1 | 2.51% (inactive)
72 | Cc1ccc(S(=O)(=O)N(CC(=O)N/N=C/c2ccc(F)cc2)c2cccc3cccnc23)cc1 | 3.64% (inactive)
73 | COc1nc(-c2ccc(Cl)cc2)ccc1-c1noc(-c2cccs2)n1 | -0.49% (inactive)
74 | COc1ccc(C2CC(=O)Nc3sc(=N)c4c(N)c(C#N)c(N)nc4c32)cc1OC (configuration not stated) | -1.85% (inactive)
75 | Oc1ccc(-c2onc3ccc(Cl)cc23)cc1 | 5.87% (inactive)

Row | SMILES | inhibition
76 | CC(=O)c1ccc(Cc2ncc(C(F)(F)F)cc2Cl)s1 | 32.1% (active)
77 | O=C(Cn1cc(/C=N/NC(=O)c2cccc(C(F)(F)F)c2)c2ccccc21)Nc1ccc(F)cc1 | -6.09% (inactive)
78 | CCN(CC)Cc1cc(C(C)=O)ccc1O | -1.48% (inactive)
79 | CCc1ccccc1NC(=O)CSc1nnc([C@@H](NC(=O)OC(C)(C)C)C(C)C)o1 | -2.32% (inactive)
80 | Cn1cccc1C(=O)Nc1nccs1 | 25.5% (active)
81 | CCN1CCN(c2ccc([N+](=O)[O-])cc2C(=O)c2ccc(Cl)cc2)CC1 | -2.69% (inactive)
82 | Cc1cc(C)nc(-n2nc(C)cc2NC(=O)c2ccc(Br)o2)n1 | 19.6% (active)
83 | O=C1C2N=NN(CC(=O)N3N=C(c4cccc5ccccc45)CC3c3ccccc3)C2C(=O)N1c1ccccc1 (configuration not stated) | 1.07% (inactive)
84 | Cc1ccc(/C=N/NC(=O)Cn2nc(C)c(Br)c2C)o1 | -0.29% (inactive)
85 | CN(CC(=O)Nc1cccc2c1CCCC2)S(=O)(=O)c1ccc(Cl)cc1 | 2.06% (inactive)
86 | COc1ncnc2sc3c(c12)CCCC3 | 3.78% (inactive)
87 | CNC(=O)c1csc(-c2ccccc2)n1 | -0.71% (inactive)
88 | N#C/C(=C\c1ccccc1)c1n[nH]c(Cn2cncn2)n1 | -0.5% (inactive)
89 | CC(=O)NS(=O)(=O)c1ccc(NC(=O)/C=C/c2ccccc2Cl)cc1 | -4.73% (inactive)
90 | Cc1nn(C)cc1CNC(=O)Nc1ccc(Cl)cc1 | 0.55% (inactive)
91 | O=[N+]([O-])c1ccccc1NCc1ccc(Cl)cc1 | 1.41% (inactive)
92 | O=[N+]([O-])c1ccc(C=Nc2ccc(Cl)cc2Cl)s1 | 20.7% (active)
93 | CCNC(=O)c1sccc1-n1cccc1 | -1.65% (inactive)
94 | C#CCN(N(C)c1ncc(C(F)(F)F)cc1Cl)S(=O)(=O)c1ccc2ccccc2c1 | -0.5% (inactive)
95 | COc1ccc(CC(NC(C)=O)C(=O)N2CCN(C(=O)Nc3cccc(Cl)c3)CC2)cc1OC (configuration not stated) | -1.84% (inactive)
96 | Cc1ccc(OCC(=O)N/N=C/c2ccncc2)cc1 | 1.58% (inactive)
97 | CN(C)/C(CN1CCCCC1)=C1\N=C(c2ccccc2)OC1=O | -3.3% (inactive)
